Assay results: PubChem BioAssay (EPA / NIEHS)
Calls of active or inactive are those of the source. The calls were made as follows: active = hit-call score of the fitted dose curve at least 0.9, where 1 is the maximum; inactive = score below 0.9.

Experiments:
Settings in all cases: mRNA level, 48 h; actives raise or lower the signal
[1] = read-out: Potassium channel subfamily K member 1 (KCNK1), KCNK1 (gene 3775); test: LTEA_HepaRG_KCNK1: Life Technologies and Expression Analysis (LTEA) Assay for Potassium channel subfamily K member 1 (KCNK1) using HepaRG (AID 2283511)
Summary of the method: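 Differentiated HepaRG cells, 48 h exposure in serum-free induction medium with 0.5% DMSO; 8 concentrations, half-log from 100 uM, duplicate. KCNK1 mRNA by qRT-PCR, normalized to ACTB, GAPDH, POLR2A; bidirectional fit vs DMSO.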

[2] = read-out: Keratin 19 (KRT19), KRT19 (gene 3880); test: LTEA_HepaRG_KRT19: Life Technologies and Expression Analysis (LTEA) Assay for Keratin 19 (KRT19) using HepaRG (AID 2283512)
Summary of the method: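 KRT19 transcript levels, measured by Fluidigm qRT-PCR against three housekeeping genes, are fitted for gain or loss of signal relative to DMSO. Human HepaRG cells receive test chemicals (top 100 uM, half-log steps, 0.5% DMSO) for 48 hours.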

[3] = read-out: Lipase C (LIPC), LIPC (gene 3990); test: LTEA_HepaRG_LIPC: Life Technologies and Expression Analysis (LTEA) Assay for Lipase C (LIPC) using HepaRG (AID 2283514)
Summary of the method: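 HepaRG cells, 48 h after plating, treated in duplicate for 48 h in serum-free induction medium over 8 half-log concentrations from 100 uM, 0.5% DMSO. LIPC mRNA by TaqMan qRT-PCR normalized to ACTB/GAPDH/POLR2A; bidirectional fit versus DMSO.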

[4] = read-out: Lipoprotein lipase (LPL), LPL (gene 4023); test: LTEA_HepaRG_LPL: Life Technologies and Expression Analysis (LTEA) Assay for Lipoprotein lipase (LPL) using HepaRG (AID 2283515)
Summary of the method: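 Differentiated HepaRG cells, plated 48 h, then exposed 48 h in serum-free induction medium to 8 concentrations (top 100 uM, half-log steps) in 0.5% DMSO, duplicate. LPL mRNA measured by qRT-PCR, normalized to ACTB, GAPDH and POLR2A.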

[5] = read-out: MicroRNA 122 (MIR122), gene 406906; test: LTEA_HepaRG_MIR122: Life Technologies and Expression Analysis (LTEA) Assay for MicroRNA 122 (MIR122) using HepaRG (AID 2283516); also: the transcript read is the microRNA miR-122
Summary of the method: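 Differentiated human HepaRG cells were exposed 48 h in serum-free induction medium to eight half-log concentrations (top 100 uM, 0.5% DMSO). Transcript level was measured by TaqMan qRT-PCR, normalized to ACTB, GAPDH and POLR2A, and fitted bidirectionally versus DMSO.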

[6] = read-out: matrix metalloproteinase-10 (MMP10), MMP10 (gene 4319); test: LTEA_HepaRG_MMP10: Life Technologies and Expression Analysis (LTEA) Assay for matrix metalloproteinase-10 (MMP10) using HepaRG (AID 2283517)
Summary of the method: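 Differentiated HepaRG cells in serum-free induction medium exposed 48 h in duplicate to 8-point half-log series up to 100 uM in 0.5% DMSO. mRNA quantified by qRT-PCR, normalised to ACTB, GAPDH, POLR2A; bidirectional fit versus DMSO.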

MYC, MYC (gene 4609) = test: LTEA_HepaRG_MYC: Life Technologies and Expression Analysis (LTEA) Assay for MYC using HepaRG (AID 2283518)
Summary of the method: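 HepaRG, ~100,000 cells/well, collagen I; 48 h plating; serum-free induction medium; 48 h dosing, duplicate, 100 uM top, half-log, 0.5% DMSO; total RNA → qRT-PCR MYC; gain/loss fit vs DMSO.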

[7] = read-out: matrix metalloproteinase-3 (MMP3), MMP3 (gene 4314); test: LTEA_HepaRG_MMP3: Life Technologies and Expression Analysis (LTEA) Assay for matrix metalloproteinase-3 (MMP3) using HepaRG (AID 2283519)
Summary of the method: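 HepaRG cells (~100,000/well) in serum-free induction medium were dosed in duplicate for 48 h with an 8-point half-log series from 100 uM, 0.5% DMSO. MMP3 mRNA was quantified by Fluidigm TaqMan qRT-PCR, normalized to three housekeeping genes.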

[8] = read-out: Paternally Expressed 10 (PEG10), PEG10 (gene 23089); test: LTEA_HepaRG_PEG10: Life Technologies and Expression Analysis (LTEA) Assay for Paternally Expressed 10 (PEG10) using HepaRG (AID 2283520)
Summary of the method: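 Differentiated HepaRG cells, plated 48 h then switched to serum-free induction medium, were exposed in duplicate for 48 h to eight half-log concentrations topping at 100 uM in 0.5% DMSO. PEG10 mRNA was quantified by TaqMan qRT-PCR, normalised to ACTB, GAPDH and POLR2A.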

[9] = read-out: Protein phosphatase 2A (PPP2R4), PTPA (gene 5524); test: LTEA_HepaRG_PPP2R4: Life Technologies and Expression Analysis (LTEA) Assay for Protein phosphatase 2A (PPP2R4) using HepaRG (AID 2283522)
Summary of the method: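 Differentiated HepaRG cells in serum-free induction medium were exposed in duplicate for 48 h to eight concentrations, top 100 uM with half-log dilutions, in 0.5% DMSO. PPP2R4 mRNA was quantified by TaqMan qRT-PCR, normalized to ACTB, GAPDH and POLR2A.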

[10] = read-out: Phosphatase and tensin (PTEN), PTEN (gene 5728); test: LTEA_HepaRG_PTEN: Life Technologies and Expression Analysis (LTEA) Assay for Phosphatase and tensin (PTEN) using HepaRG (AID 2283523)
Summary of the method: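 HepaRG cells, 48 h after plating, exposed in duplicate for 48 h in serum-free induction medium to 8 half-log concentrations up to 100 uM (0.5% DMSO). PTEN mRNA by qRT-PCR, normalized to ACTB, GAPDH, POLR2A; bidirectional fit versus DMSO.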

[11] = read-out: solute carrier (SLC22A1), SLC22A1 (gene 6580); test: LTEA_HepaRG_SLC22A1: Life Technologies and Expression Analysis (LTEA) Assay for solute carrier (SLC22A1) using HepaRG (AID 2283524)
Summary of the method: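 Differentiated human HepaRG cells in serum-free induction medium, exposed 48 h in duplicate to 8-point half-log series from 100 µM top in 0.5% DMSO. SLC22A1 mRNA by TaqMan qRT-PCR normalized to ACTB, GAPDH, POLR2A; bidirectional fit versus DMSO.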

[12] = read-out: Pyruvate Dehydrogenase Kinase 4 (PDK4), PDK4 (gene 5166); test: LTEA_HepaRG_PDK4: Life Technologies and Expression Analysis (LTEA) Assay for Pyruvate Dehydrogenase Kinase 4 (PDK4) using HepaRG (AID 2283525)
Summary of the method: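 HepaRG cells plated 48 h, then switched to serum-free induction medium and exposed in duplicate for 48 h to 8 half-log concentrations from 100 uM in 0.5% DMSO. PDK4 mRNA measured by qRT-PCR, normalized to ACTB, GAPDH and POLR2A; bidirectional fit versus DMSO.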

[13] = read-out: NAD(P)H dehydrogenase [quinone] 1 (NQO1), NQO1 (gene 1728); test: LTEA_HepaRG_NQO1: Life Technologies and Expression Analysis (LTEA) Assay for NAD(P)H dehydrogenase [quinone] 1 (NQO1) using HepaRG (AID 2283526)
Summary of the method: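 Differentiated HepaRG cells, plated 48 h and then switched to serum-free induction medium, were exposed in duplicate for 48 h to 8-point half-log concentrations up to 100 uM in 0.5% DMSO. mRNA measured by qRT-PCR, normalized to ACTB, GAPDH, POLR2A; bidirectional fit versus DMSO.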

[14] = read-out: succinate dehydrogenase complex iron sulfur subunit B (SDHB), SDHB (gene 6390); test: LTEA_HepaRG_SDHB: Life Technologies and Expression Analysis (LTEA) Assay for succinate dehydrogenase complex iron sulfur subunit B (SDHB) using HepaRG (AID 2283528)
Summary of the method: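 Readout is SDHB transcript level by qRT-PCR, normalised to three housekeeping genes and fitted bidirectionally against 0.5% DMSO vehicle. Human HepaRG cells were treated for 48 h at up to 100 uM.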

[15] = read-out: solute carrier (SLCO1B1), SLCO1B1 (gene 10599); test: LTEA_HepaRG_SLCO1B1: Life Technologies and Expression Analysis (LTEA) Assay for solute carrier (SLCO1B1) using HepaRG (AID 2283530)
Summary of the method: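 HepaRG, serum-free induction medium, 48 h dosing, 8-pt half-log from 100 uM, 0.5% DMSO vehicle, duplicates. Readout: SLCO1B1 mRNA, qRT-PCR, ACTB/GAPDH/POLR2A normalization; up or down fit vs DMSO.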

[16] = read-out: Nuclear factor NF-kappa-B p105 subunit (Homo sapiens) (UniProt P19838); test: LTEA_HepaRG_NFKB1: Life Technologies and Expression Analysis (LTEA) Assay for Nuclear Factor Kappa B Subunit 1 (NFKB1) using HepaRG (AID 2283521);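 also: TaqMan qRT-PCR transcript normalised to ACTB GAPDH and POLR2A housekeeping genes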
Summary of the method: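 HepaRG, 48 h exposure; 8-pt half-log series from 100 uM in 0.5% DMSO; duplicates. Readout: NFKB1 mRNA by qRT-PCR (Fluidigm arrays), housekeeping-normalized. Gain/loss fit vs DMSO baseline.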

[17] = read-out: Nuclear factor erythroid 2-related factor 2 (Homo sapiens) (UniProt Q16236); test: LTEA_HepaRG_NFE2L2: Life Technologies and Expression Analysis (LTEA) Assay for Nuclear factor erythroid 2-related factor 2 (NFE2L2) Transcription Factor using HepaRG (AID 2283527)
Summary of the method: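 Differentiated human HepaRG cells, serum-free induction medium, exposed 48 h in duplicate to eight half-log concentrations up to 100 uM in 0.5% DMSO. NFE2L2 mRNA by Fluidigm TaqMan qRT-PCR, normalised to ACTB, GAPDH, POLR2A; bidirectional change versus DMSO.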

Measured: AC50

Nuclear factor erythroid 2-related factor 2 (Homo sapiens), sequence (Q16236 whole entry, looked up): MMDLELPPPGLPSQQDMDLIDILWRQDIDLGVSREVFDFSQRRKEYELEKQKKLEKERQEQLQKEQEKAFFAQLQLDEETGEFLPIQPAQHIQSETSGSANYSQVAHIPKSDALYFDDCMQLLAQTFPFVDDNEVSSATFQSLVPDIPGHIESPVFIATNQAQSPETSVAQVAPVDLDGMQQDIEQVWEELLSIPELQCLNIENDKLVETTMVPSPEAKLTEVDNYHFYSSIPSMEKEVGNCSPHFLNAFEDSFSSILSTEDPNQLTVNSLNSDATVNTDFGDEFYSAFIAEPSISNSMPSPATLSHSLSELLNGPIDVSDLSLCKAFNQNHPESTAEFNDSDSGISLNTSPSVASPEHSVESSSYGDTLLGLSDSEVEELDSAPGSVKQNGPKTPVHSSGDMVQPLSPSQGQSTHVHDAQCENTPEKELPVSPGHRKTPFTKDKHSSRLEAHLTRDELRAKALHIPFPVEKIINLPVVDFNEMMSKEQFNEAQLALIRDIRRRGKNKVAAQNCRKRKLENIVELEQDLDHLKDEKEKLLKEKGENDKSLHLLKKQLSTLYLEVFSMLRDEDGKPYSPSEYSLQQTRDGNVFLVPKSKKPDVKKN
Nuclear factor NF-kappa-B p105 subunit (Homo sapiens), sequence (P19838 whole entry, looked up): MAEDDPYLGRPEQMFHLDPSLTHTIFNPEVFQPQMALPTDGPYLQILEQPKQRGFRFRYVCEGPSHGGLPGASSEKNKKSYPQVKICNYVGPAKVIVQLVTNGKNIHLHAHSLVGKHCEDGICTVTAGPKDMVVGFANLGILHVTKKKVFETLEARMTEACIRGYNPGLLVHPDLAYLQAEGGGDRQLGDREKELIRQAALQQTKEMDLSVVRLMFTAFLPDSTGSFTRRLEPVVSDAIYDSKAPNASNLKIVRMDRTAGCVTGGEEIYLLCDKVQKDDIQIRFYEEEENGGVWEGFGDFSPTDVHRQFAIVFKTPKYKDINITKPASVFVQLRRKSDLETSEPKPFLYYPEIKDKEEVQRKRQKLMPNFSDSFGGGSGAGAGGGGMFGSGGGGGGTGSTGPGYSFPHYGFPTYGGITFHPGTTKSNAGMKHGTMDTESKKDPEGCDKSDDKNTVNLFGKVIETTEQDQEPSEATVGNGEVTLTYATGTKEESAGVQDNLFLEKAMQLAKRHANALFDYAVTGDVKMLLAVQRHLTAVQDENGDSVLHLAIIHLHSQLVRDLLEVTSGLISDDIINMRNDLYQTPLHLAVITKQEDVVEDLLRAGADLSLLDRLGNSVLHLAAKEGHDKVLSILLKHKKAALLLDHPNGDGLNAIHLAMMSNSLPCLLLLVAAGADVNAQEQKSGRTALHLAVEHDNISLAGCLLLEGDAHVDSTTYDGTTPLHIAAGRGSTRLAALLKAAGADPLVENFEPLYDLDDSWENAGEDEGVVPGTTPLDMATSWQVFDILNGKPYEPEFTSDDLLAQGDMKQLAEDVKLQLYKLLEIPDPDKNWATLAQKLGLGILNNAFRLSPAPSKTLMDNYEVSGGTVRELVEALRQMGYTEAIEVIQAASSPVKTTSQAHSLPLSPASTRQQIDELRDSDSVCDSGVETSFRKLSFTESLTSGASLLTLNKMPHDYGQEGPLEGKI

Cc1ccc(O)cc1C
not listed: [16] | [17]
inactive: all other assays above

c1cc2c3c(cccc3c1)CC2
inactive: all assays above

CCOP(=S)(Oc1ccc([N+](=O)[O-])cc1)c1ccccc1 (stereo unspecified)
active: [2] 15.9 µM | [10] 0.0422 µM | [17] 37.9 µM
not listed: [13] | [15]
inactive: all other assays above

Nc1ccc(Cl)cc1
not listed: [16]
inactive: all other assays above

CC(C)(C)c1ccc(O)cc1
active: [5] 0.197 µM
not listed: [16] | [17]
inactive: all other assays above

O=P(Oc1ccccc1)(Oc1ccccc1)Oc1ccccc1
active: [2] 0.981 µM | [11] 50 µM | [12] 28.4 µM | [17] 21.2 µM
inactive: all other assays above
